Data reported in the supplement of paper PMC11634586.
Unmarked numbers belong to inactive results.

Tested on: NCI-H1688
Experiment: inhibition of cell viability relative to untreated control (fraction); higher = stronger growth inhibition, active = 0.5 or more
Details: 30 µM; 24 h
In short: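 After seeding at 3 × 10^3 cells/well in 96-well plates and a 24 h wait, NCI-H1688 small cell lung cancer cells received a natural compound library (TargetMol) at 30 µM for 24 h, kept at 37°C with 5% CO2. Triplicate readings of Cell Counting Kit-8 absorbance at 450 nm measured viability. Each value is the inhibition of cell viability as a fraction, derived from viability normalised to untreated cells.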

Row | Compound | inhibition of cell viability
1 | OC[C@@H](O)[C@H](O)[C@@H](O)CO [Xylitol] | 0.015
2 | COc1cc(/C=C/C(=O)O)cc(OC)c1OC [3,4,5-Trimethoxycinnamic acid] | 0.124
3 | O=c1c2ccccc2oc2ccccc12 [Xanthone] | -0.129
4 | C/C=C(/C)C(=O)OC(C)(C)[C@@H]1Cc2c(ccc3ccc(=O)oc23)O1 [Columbianadin] | 0.338
5 | C[C@@H]1O[C@@H](OC[C@H]2O[C@@H](Oc3c(-c4ccc(OCCO)c(OCCO)c4)oc4cc(OCCO)cc(O)c4c3=O)[C@H](O)[C@@H](O)[C@@H]2O)[C@H](O)[C@H](O)[C@H]1O [Troxerutin] | -0.145
6 | COc1cc2c(c(OC)c1OC)-c1c(cc3c(c1OC)OCO3)CC(C)C(C)C2 (stereo unspecified) [Schizandrin B] | -0.0395
7 | COc1ccc(-c2cc(=O)c3c(O)c(OC)c(O[C@@H]4O[C@H](CO[C@@H]5O[C@@H](C)[C@H](O)[C@@H](O)[C@H]5O)[C@@H](O)[C@H](O)[C@H]4O)cc3o2)cc1 [Pectolinarin] | 0.194
8 | Cn1cnc2c1c(=O)[nH]c(=O)n2C [Theobromine] | 0.0986
9 | CC(C)[C@@H]1CC[C@@H](C)C[C@H]1O [L-Menthol] | 0.178
10 | Nc1nc(=O)c2c([nH]1)NCC(CNc1ccc(C(=O)N[C@@H](CCC(=O)O)C(=O)O)cc1)N2C=O (stereo partly specified) [Calcium folinate] | 0.028
11 | Cc1coc2c1C(=O)C(=O)c1c-2ccc2c1CCCC2(C)C [Tanshinone IIA] | 0.958 (active)
